Measurements from PubChem BioAssay (Tox21).
“And” between values parts separate entries of the source, which are not always exact repeats. Equal values may be shown once. Inconclusive results are not listed. Some compounds were tested as several samples or in several runs, with calls that do not always agree. The source made the active and inactive calls. Unless noted, the call rests on the fitted dose curve; in most records, active means well fitted curve in the direction sought with a large enough effect in the repeat runs; inconclusive means weak or mixed curves; inactive means no such curve, though single readings can be large; an effect the other way counts as inactive or inconclusive.

How the values were obtained:
[1] = qHTS assay to identify small molecule agonists of the vitamin D receptor (VDR) signaling pathway - cell viability counter screen (AID 743224); further: series mostly up to about 63 µM; on the % scale 0 is the no-effect control and ±100 the full control effect; nearly all actives have a fitted effect of over 50% in size
Procedure, shortened: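 CellTiter-Glo viability readout on VDR-bla cells, measured after 16 h of compound treatment at 37C in the same wells.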

[2] = qHTS assay to identify small molecule agonists of the NFkB signaling pathway - cell viability counter screen (AID 1159515; calls by dose curve; further: series mostly up to about 61 µM; on the % scale 0 is the no-effect control and ±100 the full control effect; nearly all actives have a fitted effect of over 55% in size)
Procedure, shortened: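 Tox21 library compounds were tested for cytotoxicity against NFkB-bla ME-180 cells during a 5 hr exposure at 37 C. CellTiter-Glo luminescence served as the viability read-out.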

[3] = qHTS assay to identify small molecule agonists of the endoplasmic reticulum stress response signaling pathway - cell viability counter screen (AID 1159517; calls by dose curve; further: series mostly up to about 61 µM; on the % scale 0 is the no-effect control and ±100 the full control effect; nearly all actives have a fitted effect of over 50% in size)
Procedure, shortened: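 Cpd-treated ESRE-bla HeLa (5 hr, 37 C) → LiveBLAzer 2 hr RT → CellTiter-Glo 30 min RT → luminescence.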

[4] = qHTS assay to identify small molecule antagonists of the retinoid-related orphan receptor gamma (ROR-gamma) signaling pathway - cell viability counter screen (AID 1159520); further: on the % scale 0 is the no-effect control and ±100 the full control effect; nearly all actives have a fitted effect of over 50% in size
Procedure, shortened: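 Tet-on ROR gamma CHO cells (1,000/well) were plated 4 hr, given compounds in DMSO for 2 hr at 37 C, then induced with 1 uM final doxycycline for 16 hr. Viability was read as ATP by CellTiter-Glo luminescence after 30 min.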

[5] = target: Nuclear receptor ROR-gamma (Homo sapiens) (UniProt P51449); test: qHTS assay to identify small molecule antagonists of the retinoid-related orphan receptor gamma (ROR-gamma) signaling pathway (AID 1159521; further: nearly all actives have a fitted effect of over 50% in size; further: potency means the concentration at half of the fitted maximal effect)
Procedure, shortened: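 Cells were plated, rested 4 h at 37 C, exposed to compounds for 2 h, then given 1 uM final doxycycline hyclate to induce RORγ expression. After 16 h, ONE-Glo luminescence from the ROR response element reporter was measured.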

[6] = qHTS assay to identify small molecule agonists of the AP-1 signaling pathway - cell viability counter screen (AID 1159525; calls by dose curve; further: nearly all actives have a fitted effect of over 55% in size)
Procedure, shortened: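 Each titration point was normalised to DMSO and tetra n-octyl ammonium bromide controls. The read was Cell Titer Glo luminescence after 30 min at RT, following 5 h compound exposure of ME-180 AP-1-bla cells at 37 °C.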

[7] = qHTS assay to identify small molecule agonists of the AP-1 signaling pathway (AID 1159526; calls by dose curve; further: on the % scale 0 is the no-effect control and ±100 the full control effect)
[8] = target: Retinoic acid receptor RXR-alpha (Homo sapiens) (UniProt P19793); test: qHTS assay to identify small molecule agonists of the RXR signaling pathway (AID 1159527; calls by dose curve; further: on the % scale 0 is the no-effect control and ±100 the full control effect; nearly all actives have a fitted effect of over 35% in size)
Chain of Retinoic acid receptor RXR-alpha (Homo sapiens) (P19793 whole entry, looked up): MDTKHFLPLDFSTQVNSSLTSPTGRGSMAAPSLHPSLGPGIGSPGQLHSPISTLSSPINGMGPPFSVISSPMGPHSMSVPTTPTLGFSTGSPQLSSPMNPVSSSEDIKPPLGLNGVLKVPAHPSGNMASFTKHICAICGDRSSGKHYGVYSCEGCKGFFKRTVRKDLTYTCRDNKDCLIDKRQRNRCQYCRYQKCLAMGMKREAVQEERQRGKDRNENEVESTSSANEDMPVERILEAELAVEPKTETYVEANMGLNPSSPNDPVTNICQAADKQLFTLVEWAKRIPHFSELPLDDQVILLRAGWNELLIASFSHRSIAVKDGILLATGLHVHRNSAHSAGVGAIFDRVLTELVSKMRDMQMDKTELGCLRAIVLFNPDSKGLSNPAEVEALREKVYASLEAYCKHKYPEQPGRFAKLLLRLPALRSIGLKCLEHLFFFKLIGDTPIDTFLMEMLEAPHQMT
Procedure, shortened: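 Cells plated at 2,000/well, rested 5 hr at 37 C, pin-dosed with DMSO compound solutions, incubated 16 hr, then loaded with B/G FRET substrate for 2 hr at RT before dual-emission fluorescence reading.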

[9] = qHTS assay to identify small molecule agonists of the RXR signaling pathway - cell viability counter screen (AID 1159529); further: nearly all actives have a fitted effect of over 50% in size; further: potency means the concentration at half of the fitted maximal effect
Procedure, shortened: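 Steps: seed RXR-alpha-UAS-bla HEK 293T cells in assay medium containing 2% charcoal-stripped FBS; incubate 5 hr; add compounds in DMSO; incubate 16 hr at 37 C; after the bla read, add CellTiter-Glo and read luminescence at 30 min.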

[10] = qHTS assay to identify small molecule antagonists of the retinoid acid receptor (RAR) signaling pathway - cell viability counter screen (AID 1159551); further: on the % scale 0 is the no-effect control and ±100 the full control effect; nearly all actives have a fitted effect of over 35% in size
Procedure, shortened: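 In this counter screen, the RARE-luciferase line C3RL4 was exposed for 6 h at 37 C and 5% CO2 to compounds with retinol at 1 uM final. Cellular ATP, read by luminescence, served as the viability measure.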

[11] = qHTS assay to identify small molecule antagonists of the retinoic acid receptor (RAR) signaling pathway (AID 1159552)
Procedure, shortened: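 Retinol at 1 uM final stimulated RARE-luciferase expression in C3RL4 cells exposed to test compounds for 6 hr at 37 C. Reduced luminescence, read 30 min after detection reagent, indicated pathway antagonism.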

[12] = qHTS assay to identify small molecule agonists of the retinoic acid receptor (RAR) signaling pathway (AID 1159553); further: potency means the concentration at half of the fitted maximal effect
Procedure, shortened: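 In this cell-based screen, 1,000 C3RL4 cells per well were cultured overnight, dosed with test chemicals in DMSO for 6 hr, and assessed for RARE luciferase luminescence.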

[13] = qHTS assay to identify small molecule antagonists of the vitamin D receptor (VDR) signaling pathway - cell viability counter screen (AID 743225)
Procedure, shortened: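 HEK293T VDR-bla; cpd + 1a,25-(OH)2D3 3 nM final, 16 h 37C/5% CO2; B/G FRET substrate 2 h RT; then CellTiter-Glo 30 min RT, luminescence.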

[14] = qHTS assay to identify small molecule agonists of the endoplasmic reticulum stress response signaling pathway (AID 1159516; active means well fitted activation curve with a large enough effect in the signal ratio in the repeat runs, not every such curve was filed as active; the % refers to the signal ratio; further: on the % scale 0 is the no-effect control and ±100 the full control effect)
Procedure, shortened: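 Fluorescence at 460 and 530 nm (405 nm excitation) reports beta-lactamase from an ER stress response element in HeLa cells treated 5 hr at 37 C.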

[15] = qHTS assay to identify small molecule antagonists of the estrogen related receptor (ERR) signaling pathway - cell viability counter screen (AID 1224818); further: series mostly up to about 46 µM; on the % scale 0 is the no-effect control and ±100 the full control effect
Procedure, shortened: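 Viability of ERR cells, CellTiter-Fluor fluorescence; 17.5 h compound exposure at 37 C, DMSO vehicle; 30 min reagent incubation at 37 C/5% CO2.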

[16] = qHTS assay to identify small molecule antagonists of the estrogen related receptor signaling pathway with the pleiotropic PPARgamma coactivator (PGC) cell viability counter screen (AID 1224822; further: series mostly up to about 46 µM; on the % scale 0 is the no-effect control and ±100 the full control effect)
Procedure, shortened: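 17.5 h compound treatment of PGC/ERR cells at 37 C; readout CellTiter-Fluor fluorescence; run alongside the PGC/ERR antagonist screen to flag cytotoxic compounds.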

N#CC(C#N)=C(C#N)C#N
inactive: Potency [1] | Potency [2] | Potency [3] | Potency [4] | Potency [5] | Potency [6] | Potency [7] | Potency [8] | Potency [9] | Potency [10] | Potency [11] | Potency [12]

OCC1CO1 (stereo not drawn)
inactive: Potency [1] | Potency [13] | Potency [2] | Potency [3] | Potency [4] | Potency [5] | Potency [6] | Potency [7] | Potency [8] | Potency [9] | Potency [10]

CC(C)(C)c1ccc(CCOc2ncnc3ccccc23)cc1
inactive: Potency [1] | Potency [13] | Potency [2] | Potency [3] | Potency [4] | Potency [5] | Potency [6] | Potency [7] | Potency [8] | Potency [10] | Potency [11] | Potency [12]

C=C(Cl)Cl
inactive: Potency [1] | Potency [13] | Potency [2] | Potency [3] | Potency [4] | Potency [5] | Potency [6] | Potency [7] | Potency [8] | Potency [9] | Potency [10] | Potency [12]

O=[N+]([O-])c1cc(Cl)c(Cl)cc1Cl
inactive: Potency [1] | Potency [13] | Potency [2] | Potency [14] | Potency [3] | Potency [5] | Potency [6] | Potency [7] | Potency [8] | Potency [9] | Potency [10]

CN1C(=O)CN=C(c2ccccc2)c2cc([N+](=O)[O-])ccc21
inactive: Potency [1] | Potency [13] | Potency [2] | Potency [3] | Potency [4] | Potency [5] | Potency [6] | Potency [7] | Potency [8] | Potency [9] | Potency [10] | Potency [11] | Potency [12]

COc1ccc(C(O)(c2cncnc2)C2CC2)cc1 (stereo not drawn)
inactive: Potency [1] | Potency [13] | Potency [2] | Potency [3] | Potency [4] | Potency [5] | Potency [6] | Potency [7] | Potency [8] | Potency [9] | Potency [10] | Potency [11] | Potency [12]

O=C(O)C(F)(F)C(F)(F)C(F)(F)C(F)(F)C(F)(F)F
inactive: Potency [1] | Potency [13] | Potency [2] | Potency [14] | Potency [3] | Potency [5] | Potency [6] | Potency [7] | Potency [9] | Potency [10] | Potency [11] | Potency [12]

CN1C[C@H](C(=O)N[C@]2(C)O[C@@]3(O)[C@@H]4CCCN4C(=O)[C@H](Cc4ccccc4)N3C2=O)C=C2c3cccc4[nH]cc(c34)C[C@H]21
inactive: Potency [1] | Potency [13] | Potency [2] | Potency [3] | Potency [4] | Potency [6] | Potency [7] | Potency [8] | Potency [10]
active: Potency [9] 22 µM
54.7 µM (active) and inactive: Potency [5]

COc1ccccc1N1CCNCC1
inactive: Potency [13] | Potency [2] | Potency [14] | Potency [3] | Potency [5] | Potency [6] | Potency [7] | Potency [9] | Potency [10] | outcome [15] | outcome [16]

Clc1ccc2ccccc2c1
inactive: Potency [1] | Potency [13] | Potency [2] | Potency [14] | Potency [3] | Potency [5] | Potency [6] | Potency [7] | Potency [10] | Potency [11] | Potency [12]

C[N+](C)(C)CC1CO1 (stereo not drawn)
inactive: Potency [13] | Potency [2] | Potency [14] | Potency [3] | Potency [5] | Potency [6] | Potency [7] | Potency [8] | Potency [9] | Potency [10] | Potency [11] | Potency [12]

Nc1c(Br)cc(Br)c2c1C(=O)c1ccccc1C2=O
inactive: Potency [1] | Potency [13] | Potency [2] | Potency [14] | Potency [3] | activity change, negative = inhibition [5] 13.2% [at 19 µM] | viability change, negative = cytotoxic [6] 1.64% [at 15.8 µM] | activation [7] 0.821% [at 15.8 µM] | activity change, negative = cytotoxicity [9] 4.15% [at 15.8 µM] | activity change, negative = cytotoxicity [10] 0.857% [at 19 µM] | activity, negative = inhibition [11] 12.6% [at 19 µM] | Potency [12]

COc1ccc2c(c1OC)C(=O)O[C@H]2[C@@H]1c2cc3c(cc2CCN1C)OCO3
inactive: Potency [1] | Potency [13] | Potency [2] | Potency [14] | Potency [3] | Potency [5] | Potency [6] | Potency [7] | Potency [8] | Potency [9] | Potency [10] | outcome [15] | outcome [16]

Nc1ccc2c(c1)Cc1ccccc1-2
active: Potency [12] 10.8 µM
inactive: Potency [1] | Potency [13] | Potency [2] | Potency [14] | Potency [3] | Potency [5] | Potency [6] | Potency [7] | Potency [9] | Potency [10] | Potency [11]

C[C@@H]1C[C@@H]([C@H](O)CC2CC(=O)NC(=O)C2)C(=O)[C@@H](C)C1
inactive: Potency [1] | Potency [13] | Potency [2] | Potency [14] | Potency [3] | Potency [6] | Potency [9]
active: Potency [5] 383 nM and 137 nM and 237 nM

Oc1cccc(Cl)c1
inactive: Potency [1] | Potency [2] | Potency [14] | Potency [3] | Potency [5] | Potency [6] | Potency [7] | Potency [8] | Potency [9] | Potency [10]

CCc1cnc(C2=NC(C)(C(C)C)C(=O)N2)c(C(=O)O)c1 (stereo not drawn)
inactive: Potency [1] | Potency [13] | Potency [2] | Potency [3] | Potency [4] | Potency [5] | Potency [6] | Potency [7] | Potency [9] | Potency [10] | Potency [11] | Potency [12]

CCC(=O)O[C@@H]1C=C2CCC3C(CCC4(C)C3CC[C@@H]4OC(=O)CC)C2CC1 (stereo partly drawn)
inactive: Potency [1] | Potency [13] | Potency [2] | Potency [14] | Potency [3] | Potency [5] | Potency [6] | Potency [7] | Potency [8] | Potency [10]
